# ChEMBL document CHEMBL3988442, “University of Dundee, Small-Polar-MMV Screening Library” (2021)
# For some of these results: Measured potencies and affinities stand elsewhere.
# What was measured:
# Parameters in all cases: scale not given: direction of the effect not stated beside the values
# [1] = biological target: Protein translocase subunit SecA (Escherichia coli (strain K12)) (UniProt P10408); assay: Assay to Identify E. coli SecA ATPase Inhibitors; assay type: functional; settings: 30 µM
# [2] = biological target: T1, Ubiquitin-activating enzyme e1, putative (Leishmania donovani (strain BPK282A1)) (UniProt E9BSI1); assay: Leishmania donovani Ubiquitin Activating Enzyme (LdE1); assay type: functional; settings: 30 µM
# T1 sequence (whole entry): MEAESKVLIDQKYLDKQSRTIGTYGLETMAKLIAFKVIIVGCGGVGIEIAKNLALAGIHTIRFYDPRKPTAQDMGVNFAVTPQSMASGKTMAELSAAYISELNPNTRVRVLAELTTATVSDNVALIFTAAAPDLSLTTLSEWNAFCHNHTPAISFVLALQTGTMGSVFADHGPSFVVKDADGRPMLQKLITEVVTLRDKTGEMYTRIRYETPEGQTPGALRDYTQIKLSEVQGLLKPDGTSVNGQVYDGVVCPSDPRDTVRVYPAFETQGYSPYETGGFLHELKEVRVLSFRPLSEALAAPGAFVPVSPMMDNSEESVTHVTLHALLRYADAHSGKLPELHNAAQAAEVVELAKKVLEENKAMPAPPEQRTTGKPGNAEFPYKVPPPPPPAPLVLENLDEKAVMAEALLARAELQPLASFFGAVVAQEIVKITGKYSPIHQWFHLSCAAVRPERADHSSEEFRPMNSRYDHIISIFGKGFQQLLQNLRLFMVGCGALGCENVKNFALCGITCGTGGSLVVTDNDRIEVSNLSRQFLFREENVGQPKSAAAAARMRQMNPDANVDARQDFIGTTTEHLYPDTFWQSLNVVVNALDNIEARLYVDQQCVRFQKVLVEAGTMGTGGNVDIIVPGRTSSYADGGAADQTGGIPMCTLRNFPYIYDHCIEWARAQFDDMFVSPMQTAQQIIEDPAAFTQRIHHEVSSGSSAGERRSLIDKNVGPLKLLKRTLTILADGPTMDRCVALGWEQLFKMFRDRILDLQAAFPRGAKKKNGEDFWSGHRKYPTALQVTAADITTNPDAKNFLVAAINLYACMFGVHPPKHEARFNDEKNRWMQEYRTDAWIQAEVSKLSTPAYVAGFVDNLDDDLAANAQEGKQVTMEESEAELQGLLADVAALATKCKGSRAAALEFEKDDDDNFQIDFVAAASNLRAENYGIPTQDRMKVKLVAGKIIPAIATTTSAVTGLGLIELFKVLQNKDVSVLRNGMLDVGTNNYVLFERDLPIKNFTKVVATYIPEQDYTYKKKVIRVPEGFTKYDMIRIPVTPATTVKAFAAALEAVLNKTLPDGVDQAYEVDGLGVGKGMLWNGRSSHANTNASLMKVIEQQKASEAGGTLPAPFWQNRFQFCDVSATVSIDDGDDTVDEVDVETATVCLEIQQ
# [3] = biological target: AMP-activated protein kinase, AMPK (Homo sapiens) (UniProt P54646+O43741+P54619+Q9UGJ0+Q9Y478+Q13131+Q9UGI9); assay: AMP-dependent Kinase enzyme assay. An in vitro enzyme assay that detects ADP turnover that is directly proportional to AMPK activity. This uses naive AMPK that is activated during the assay with MK-8722; assay type: functional; settings: 30 µM
# [4] = biological target: Sialic acid-binding Ig-like lectin 9 (Homo sapiens) (UniProt Q9Y336); assay: Hs-Siglec9 ALPHAscreen SOP 20170721; settings: 10 µM
# [5] = system: Trypanosoma cruzi; assay: Trypanosoma cruzi phosphomannomutase and mannose-1-phosphate guanylyltransferase assay; assay type: functional; settings: 10 µM
# [6] = biological target: T2, Arginase-2, mitochondrial (Homo sapiens) (UniProt P78540); assay: in vitro enzyme assay to detect the production of urea directly proportional to the activity of Arginase II; assay type: functional; settings: 33.3 µM; note: in the data most compounds retested in dose-response had high values
# T2 sequence (whole entry): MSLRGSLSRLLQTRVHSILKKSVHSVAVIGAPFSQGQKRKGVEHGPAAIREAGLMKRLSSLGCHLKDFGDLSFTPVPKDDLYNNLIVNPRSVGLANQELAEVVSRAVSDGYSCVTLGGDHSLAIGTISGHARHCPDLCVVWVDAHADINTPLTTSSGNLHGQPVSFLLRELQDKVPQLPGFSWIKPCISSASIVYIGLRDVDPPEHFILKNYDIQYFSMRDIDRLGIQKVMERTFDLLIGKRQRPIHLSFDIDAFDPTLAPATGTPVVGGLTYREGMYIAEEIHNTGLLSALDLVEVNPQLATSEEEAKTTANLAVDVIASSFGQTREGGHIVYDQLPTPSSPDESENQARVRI
# [7] = biological target: T3, Proteasome subunit beta (Trypanosoma cruzi) (UniProt O96673); assay: Trypanosoma cruzi proteasome chymotrypsin-like activity (TcProtChymo) assay.; note: in the data most compounds retested in dose-response had high values; assay type: functional; settings: 9.37 µM
# T3 sequence (whole entry): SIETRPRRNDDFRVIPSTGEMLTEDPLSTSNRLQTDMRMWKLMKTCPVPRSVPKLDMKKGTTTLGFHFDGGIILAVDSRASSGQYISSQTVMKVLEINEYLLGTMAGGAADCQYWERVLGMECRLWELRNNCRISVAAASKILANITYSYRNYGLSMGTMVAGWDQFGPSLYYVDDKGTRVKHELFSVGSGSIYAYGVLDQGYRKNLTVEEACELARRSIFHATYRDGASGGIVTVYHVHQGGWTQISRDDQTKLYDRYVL
# [8] = species on record: Homo sapiens; assay: To identify inhibition of the IFN signalling (Jak-Stat) pathway via expression of an eGFP reporter gene under the control of an IFN-stimulated response element (ISRE) containing MxA promoter.; assay type: functional; settings: 30 µM
# [9] = biological target: T4, Tyrosyl-tRNA synthetase, putative (Trypanosoma cruzi (strain CL Brener)) (UniProt Q4DSP6); assay: Trypanosoma cruzi tyrosyl tRNA synthetase (TcYRS) _High Tyrosine SOP; assay type: functional; settings: 30 µM; note: in the data most compounds retested in dose-response had high values
# T4 sequence (whole entry): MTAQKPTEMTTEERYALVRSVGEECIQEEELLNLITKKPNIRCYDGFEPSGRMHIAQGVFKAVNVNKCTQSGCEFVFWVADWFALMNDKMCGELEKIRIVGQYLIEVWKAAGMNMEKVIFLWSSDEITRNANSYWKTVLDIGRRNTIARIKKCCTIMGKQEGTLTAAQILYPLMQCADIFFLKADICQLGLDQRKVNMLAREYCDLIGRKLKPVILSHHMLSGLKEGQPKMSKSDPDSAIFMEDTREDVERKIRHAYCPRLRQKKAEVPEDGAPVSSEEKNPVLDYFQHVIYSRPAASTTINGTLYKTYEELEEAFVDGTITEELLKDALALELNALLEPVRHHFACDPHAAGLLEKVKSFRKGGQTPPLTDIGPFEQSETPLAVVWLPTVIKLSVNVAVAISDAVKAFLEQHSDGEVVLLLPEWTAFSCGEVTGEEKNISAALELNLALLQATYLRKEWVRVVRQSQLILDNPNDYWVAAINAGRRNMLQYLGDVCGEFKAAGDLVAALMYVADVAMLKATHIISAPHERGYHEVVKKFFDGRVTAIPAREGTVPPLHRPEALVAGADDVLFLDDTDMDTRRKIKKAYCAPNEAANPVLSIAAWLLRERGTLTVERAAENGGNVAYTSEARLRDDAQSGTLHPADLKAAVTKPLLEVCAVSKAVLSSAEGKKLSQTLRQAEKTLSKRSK
# [10] = biological target: T4, Tyrosyl-tRNA synthetase, putative (Trypanosoma cruzi (strain CL Brener)); assay: Trypanosoma cruzi tyrosyl tRNA synthetase (TcYRS) SOP; assay type: functional; settings: 30 µM
# [11] = biological target: Chromo domain-containing protein 1 (Saccharomyces cerevisiae (strain ATCC 204508 / S288c) (Baker's yeast)) (UniProt P32657); assay: ScCHD-1 Enzyme Inhibition Assay; assay type: functional; settings: 30 µM; note: in the data most compounds retested in dose-response had high values
# Chain of Chromo domain-containing protein 1 (Saccharomyces cerevisiae (strain ATCC 204508 / S288c) (Baker's yeast)) (P32657 whole entry, the tested form may be a part): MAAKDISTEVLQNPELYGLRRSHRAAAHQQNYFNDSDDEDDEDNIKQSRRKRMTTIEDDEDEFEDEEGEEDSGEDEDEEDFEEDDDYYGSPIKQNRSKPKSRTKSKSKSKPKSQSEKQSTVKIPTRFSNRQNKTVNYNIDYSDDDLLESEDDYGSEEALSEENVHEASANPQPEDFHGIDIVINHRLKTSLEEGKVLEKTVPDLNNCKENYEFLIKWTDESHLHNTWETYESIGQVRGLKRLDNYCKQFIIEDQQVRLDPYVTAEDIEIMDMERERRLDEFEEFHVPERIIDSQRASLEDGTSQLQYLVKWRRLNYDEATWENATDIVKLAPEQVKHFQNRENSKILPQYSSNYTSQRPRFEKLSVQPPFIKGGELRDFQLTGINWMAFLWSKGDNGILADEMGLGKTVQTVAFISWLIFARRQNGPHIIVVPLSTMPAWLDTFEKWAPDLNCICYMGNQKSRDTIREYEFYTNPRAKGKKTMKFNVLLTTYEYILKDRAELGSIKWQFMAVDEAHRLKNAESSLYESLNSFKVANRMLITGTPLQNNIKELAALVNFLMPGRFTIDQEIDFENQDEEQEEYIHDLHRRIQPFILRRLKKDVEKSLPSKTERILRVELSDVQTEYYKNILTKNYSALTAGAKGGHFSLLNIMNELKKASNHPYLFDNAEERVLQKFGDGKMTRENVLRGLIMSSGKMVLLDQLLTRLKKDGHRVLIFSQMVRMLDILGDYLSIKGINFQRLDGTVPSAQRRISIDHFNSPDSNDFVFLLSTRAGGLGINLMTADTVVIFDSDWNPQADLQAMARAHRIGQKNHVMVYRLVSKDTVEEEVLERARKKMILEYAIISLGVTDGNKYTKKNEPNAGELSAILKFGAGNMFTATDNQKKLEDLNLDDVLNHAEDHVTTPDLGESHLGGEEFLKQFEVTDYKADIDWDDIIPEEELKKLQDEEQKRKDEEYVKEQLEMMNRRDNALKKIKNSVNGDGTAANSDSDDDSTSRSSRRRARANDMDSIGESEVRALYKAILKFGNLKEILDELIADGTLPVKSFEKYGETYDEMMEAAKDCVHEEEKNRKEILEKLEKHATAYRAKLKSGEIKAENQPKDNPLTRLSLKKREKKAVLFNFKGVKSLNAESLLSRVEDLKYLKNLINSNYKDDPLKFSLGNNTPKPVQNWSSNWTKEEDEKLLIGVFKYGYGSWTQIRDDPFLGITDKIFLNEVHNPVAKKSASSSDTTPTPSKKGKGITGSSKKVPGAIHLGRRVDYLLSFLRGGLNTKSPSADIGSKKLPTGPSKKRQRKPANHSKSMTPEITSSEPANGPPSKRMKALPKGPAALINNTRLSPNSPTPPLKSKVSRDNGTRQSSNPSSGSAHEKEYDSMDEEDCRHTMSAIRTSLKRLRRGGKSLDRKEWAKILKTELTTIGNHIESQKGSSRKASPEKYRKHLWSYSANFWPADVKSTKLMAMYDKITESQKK
# Chain of Protein translocase subunit SecA (Escherichia coli (strain K12)) (P10408 whole entry): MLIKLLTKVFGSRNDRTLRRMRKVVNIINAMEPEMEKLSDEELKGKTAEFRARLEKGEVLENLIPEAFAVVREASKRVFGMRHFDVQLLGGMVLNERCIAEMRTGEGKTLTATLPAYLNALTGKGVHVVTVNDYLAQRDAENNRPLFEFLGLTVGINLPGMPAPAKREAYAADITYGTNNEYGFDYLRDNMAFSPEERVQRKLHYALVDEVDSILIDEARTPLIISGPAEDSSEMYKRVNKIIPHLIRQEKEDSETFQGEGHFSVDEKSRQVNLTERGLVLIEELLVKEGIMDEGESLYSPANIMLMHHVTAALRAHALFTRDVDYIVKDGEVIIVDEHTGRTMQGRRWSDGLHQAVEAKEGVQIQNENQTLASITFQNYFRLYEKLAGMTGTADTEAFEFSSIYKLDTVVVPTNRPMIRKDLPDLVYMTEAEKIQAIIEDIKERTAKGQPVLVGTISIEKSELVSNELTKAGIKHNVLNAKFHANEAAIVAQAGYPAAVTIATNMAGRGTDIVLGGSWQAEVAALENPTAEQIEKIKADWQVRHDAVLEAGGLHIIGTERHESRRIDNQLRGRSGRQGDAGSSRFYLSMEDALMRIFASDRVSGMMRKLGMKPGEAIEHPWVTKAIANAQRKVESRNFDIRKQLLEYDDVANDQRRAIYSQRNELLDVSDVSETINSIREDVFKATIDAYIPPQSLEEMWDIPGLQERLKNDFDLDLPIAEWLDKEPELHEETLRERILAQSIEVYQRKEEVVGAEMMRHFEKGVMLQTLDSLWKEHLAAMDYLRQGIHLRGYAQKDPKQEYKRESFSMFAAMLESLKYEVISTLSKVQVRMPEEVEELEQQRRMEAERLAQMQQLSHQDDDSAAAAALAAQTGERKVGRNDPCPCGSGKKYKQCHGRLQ
# Chain of Sialic acid-binding Ig-like lectin 9 (Homo sapiens) (Q9Y336 whole entry): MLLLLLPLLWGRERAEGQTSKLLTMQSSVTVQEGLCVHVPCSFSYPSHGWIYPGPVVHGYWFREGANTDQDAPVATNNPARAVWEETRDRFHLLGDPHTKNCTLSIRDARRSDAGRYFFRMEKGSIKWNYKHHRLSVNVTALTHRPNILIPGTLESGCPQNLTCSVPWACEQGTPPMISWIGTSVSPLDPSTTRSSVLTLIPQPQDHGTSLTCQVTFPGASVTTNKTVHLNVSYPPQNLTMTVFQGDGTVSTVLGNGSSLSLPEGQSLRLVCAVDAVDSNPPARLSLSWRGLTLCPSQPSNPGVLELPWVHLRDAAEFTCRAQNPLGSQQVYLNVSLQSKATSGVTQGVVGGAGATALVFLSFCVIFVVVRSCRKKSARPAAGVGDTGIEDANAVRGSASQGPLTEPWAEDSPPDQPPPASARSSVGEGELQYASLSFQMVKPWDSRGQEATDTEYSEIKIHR
SMILES,Percent Effect [1],Percent Effect [2],Percent Effect [3],Percent Effect [4],Percent Effect [5],Percent Effect [6],Percent Effect [7],Percent Effect [8],Percent Effect [9],Percent Effect [10],Percent Effect [11]
CCc1noc(C(C)N2CCN(Cc3noc(C)n3)CC2)n1 (stereo not given),1.26%,21.1%,-0.566%,-7.24%,1.32%,-4.21%,19.6%,15.5%,6.37%,17.1%,-7.65%
CCNC(=O)N(C)Cc1ccc(SC)c(OC)c1,-3.35%,21.6%,-5.93%,0.171%,4.49%,7.92%,9.72%,-1.36%,7.92%,3.66%,92.2%
N#Cc1ccc(C(=O)N2CCn3c(Cn4cccn4)cnc3C2)cc1,-4.62%,2.67%,0.576%,1.75%,-3.86%,-57.5%,5.98%,-6.78%,2.08%,7.5%,-3.56%
CN(C)CCN(Cc1cccc(C(F)(F)F)c1)C(=O)c1cc[nH]n1,1.05%,-4.17%,-0.743%,-0.91%,-4.57%,2.65%,5.61%,6.86%,-3.16%,-10.3%,-3.17%
COc1cc(CC(O)CO)c(OC)c2c1OCO2 (stereo not given),-6.55%,14.7%,-12.3%,4.03%,6.29%,-12.5%,9.8%,5.7%,8.47%,15.4%,-21.2%
CC(NC(=O)NCCCN(C)C)c1ccc2c(c1)CCC(=O)N2 (stereo not given),-3.72%,13%,0.292%,-0.949%,10.1%,-6.05%,15%,-16.2%,8.74%,21.9%,-6.2%
Cc1nn(C)cc1C(=O)Nc1cccc(CN2CCC(CO)CC2)c1,-3.16%,18.4%,-4.72%,-21.7%,3.41%,26%,8.53%,28.8%,1.06%,15.6%,-7.09%
c1ccc(NCc2cn3c(n2)CN(Cc2cccnc2)CC3)nc1,-5.07%,13.5%,2.94%,-3.31%,-2.83%,4.78%,23.6%,4.12%,-1.08%,10.3%,0.00712%
Cc1cccc(CN2C[C@H]3OC(=O)N(CCCN4CCOCC4)[C@H]3C2)n1,-5.71%,5.33%,0.534%,17%,0.682%,2.08%,11.9%,2.81%,10.4%,16.1%,-8.08%
CN(Cc1ccco1)C(=O)CN1CCCC(Cn2cncn2)C1 (stereo not given),-2.53%,5.26%,-6.77%,10.4%,3.64%,2.16%,15%,-16.1%,5.42%,11.1%,-6.09%
O=C1NCCCCC1Sc1nnc(C2CC2)n1C1CC1 (stereo not given),1.19%,11%,-3.07%,-9.6%,3.72%,8.64%,18.5%,23.5%,5.38%,15%,-13.5%
Cn1cnnc1C1CCCN(C(=O)NCCc2ccccc2F)C1 (stereo not given),-3%,10.4%,-0.267%,-7.57%,5.97%,6.53%,6.71%,11.1%,3.81%,14.1%,-9.4%
Cc1nc(C)n(C2CCCN(C(=O)c3ccc4c(c3)COC4)C2)n1 (stereo not given),-2.83%,13.5%,-5.96%,7.05%,7.15%,2.4%,-4.67%,6.78%,2.97%,11%,0.576%
N#Cc1ccc(OCCNc2cccc(C(=O)N3CCOCC3)c2)cc1,-3.6%,15.6%,-1.62%,14.6%,6.98%,-8.28%,17.1%,16.8%,2.15%,13.6%,0.249%
CCc1cnc(N2C[C@H]3C[C@H](C(=O)N(C)C)[C@@H](C2)O3)nc1,-0.24%,13.3%,0.237%,8.45%,0.579%,-53.6%,2.91%,-12.6%,5.21%,10%,-6.38%
Cc1nc(CN2CCOC(c3nc(C(C)C)n[nH]3)C2)oc1C (stereo not given),-1.29%,5.06%,3.22%,7.38%,2.74%,2.66%,1.72%,-4.74%,3.45%,8.86%,-3.77%
COCCN1CCC(CNC(=O)C2(c3cccc(C)c3)CC2)CC1,-2.68%,3.8%,0.953%,1.27%,-4.82%,2.8%,0.172%,7.85%,1.04%,2.53%,-25%
N#Cc1ccc(C(=O)NCCCNc2ccc(C(F)(F)F)cn2)cc1,-0.682%,13.2%,3.77%,-0.309%,-7.52%,-0.766%,9.02%,35.5%,7.35%,17.1%,-10.9%
c1cnc(N2CCCC(NCc3cccc4c3OCCO4)C2)nc1 (stereo not given),-0.886%,-5.41%,-2.02%,-1.18%,3.87%,-4.81%,7.21%,10.1%,4.43%,3.7%,-2.9%
O=C(c1ccnnc1)N1C[C@@H]2CC[C@H](Oc3cccc(F)c3)[C@@H]2C1,-4.43%,-1.35%,15.2%,-2.19%,-6.13%,1.16%,2.34%,-7.87%,1.07%,-3.9%,-7.63%
